The values below come from PubChem BioAssay AID463190 (Sanford-Burnham Center for Chemical Genomics, 2010).

SMILES strings stand for the structures. The whole screen tested about 330,000 compounds, of which about 7,300 (2.2%) were called active.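 The calls were made as follows: active = inhibition of at least 40%; inactive = the rest.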 The list comes from a sample in which actives are over-represented; it also holds similar structures and randomly drawn compounds.

The assay is described as follows: growth inhibition of tim10-1 ts yeast – luminescence, uHTS, primary screen (AID 463190).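 Also: mutant grown at 25 °C; 0% = DMSO wells with yeast and 100% = wells holding no yeast.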 The note with it: S. cerevisiae tim10-1 ts strain growth, BacTiter-Glo, 24 h; at 20 µM; hits give high values.
Broadly, the inhibition is the change of the read-out against control, counted positive when it falls. With `CC(C)c1ccc(NC2CCCN(C(=O)c3ccncc3)C2)cc1` (stereo not given), the inhibition is 8.48% (inactive). In the case of `CCN(CC)c1ccc(C(=O)N/N=C(\C)c2cccc(OC)c2)cc1` it was -18.4% (inactive). For the molecule `COc1ccc(C(=O)Nc2sc(C)c(C)c2CN2CCOCC2)cc1`, the inhibition was 34.2% (inactive).

For the molecule `CC(=O)Cc1nsc(NC(=O)c2ccc(Cl)cc2Cl)n1`, the inhibition is 36.5% (inactive). Regarding `O=C(O)c1cccc2c1C(=O)N(C1CCCC1)C2`, the inhibition is 8.44% (inactive). In the case of `CN(C)CCNc1ccc(-c2n[nH]c(=O)c3ccccc23)cc1[N+](=O)[O-]`, the inhibition is 1.37% (inactive).

On to `O=c1c(-c2ccc3c(c2)OCCO3)c(C(F)(F)F)oc2cc(O)cc(O)c12`, for which the inhibition is 44% (active). `O=C(O)c1n[nH]nc1-c1ccccc1`: the inhibition was -4.76% (inactive). To `C/C(=N/NC(=S)Nc1ccccc1)c1ccc2c(c1)OCO2` belongs 36.6% (inactive); to `Cc1ccc2c(c1)C1CN(C)CCC1N2C(=S)Nc1ccc(OC(F)F)cc1` (stereo not given), 3.44% (inactive); to `Cc1[nH]c2ccccc2c1C(=O)CSCC(=O)O`, 12.6% (inactive).

Regarding `Cc1[nH]c(=O)c(C(=O)/C=C/c2ccccc2)c2c1CCCC2`, the inhibition was 46.1% (active). As to `Cc1cc(Nc2ccccc2)n(C(=O)c2ccc(N)cc2)n1`, the inhibition is 50.1% (active).

With `Fc1cccc(CSc2nnc3ccc(-c4ccncc4)nn23)c1`, the inhibition is 16.3% (inactive). To `Cc1sc2ncnc(SCC(=O)Nc3ccc(CN4CCCC4)cc3)c2c1C` belongs 46.3% (active); to `Cc1cc(C)n(Cc2cnc(N3CCOCC3)s2)n1`, 10.6% (inactive).

`Cc1cccc(C2c3[nH]c4ccccc4c3CCN2C(=O)c2cc(-c3cccn3C)n[nH]2)n1` (stereo not given): the inhibition is 44% (active). Take `O=C(CN1CCCC1)Nc1sc2c(c1C(=O)Nc1ccccc1)CCCC2`: the inhibition was 2.11% (inactive). As to `CCOC(=O)NNc1cc(C(F)(F)F)ccn1`, the inhibition was -3.69% (inactive). For the molecule `CCc1ccc(S(=O)(=O)Nc2ccc(C)c(NS(C)(=O)=O)c2)cc1`, the inhibition was -0.664% (inactive).

Take `CCN(CC)C(=O)c1sc2nc(-c3ccccc3)ccc2c1N`: the inhibition was 21% (inactive). Turning to `CC(C)CN(C(=O)COC(=O)c1ccc(Cl)c(N)c1)c1c(N)n(Cc2ccccc2)c(=O)[nH]c1=O`, the inhibition was 2.64% (inactive). For `NS(=O)(=O)c1ccc(CCNC(=O)Nc2ccc(Cl)cc2)cc1`, the inhibition is 8.7% (inactive).

`Cn1cccc1C(=O)OCC(=O)NCCc1ccccc1`: the inhibition was -4.06% (inactive). On to `CC1CCCCN1CC(=O)NCc1ccc2c(c1)OCO2` (stereo not given), for which the inhibition is 4.67% (inactive). `COc1ccc(OCC(=O)Nc2ccc(NC(=O)c3ccco3)c(C)c2)cc1`: the inhibition was -11.8% (inactive). To `Cc1nn(-c2ccccc2)c(Cl)c1/C=C/C(=O)c1ccc(O)cc1` belongs 0.354% (inactive); to `CCOc1ccc(-c2cc(C(=O)N/N=C/c3ccc(O)cc3)c3ccccc3n2)cc1`, 6.2% (inactive); to `C=CC[C@@H](CC(=O)NCCO)C(=O)N[C@H](C)COC(=O)[C@@H](CC=C)CC(=O)OC(C)(C)C`, -5.11% (inactive). As to `COc1cccc(C(=O)N/N=C(\C)c2cccc(NC(=O)c3ccc(F)cc3)c2)c1OC`, the inhibition is 20.1% (inactive). In the case of `COC(=O)/C=C/C(=O)NCc1ccco1` it was -3.84% (inactive). Regarding `CCCN(C(=O)CSc1nnnn1C)c1c(N)n(Cc2ccccc2)c(=O)[nH]c1=O`, the inhibition was -2.11% (inactive).

On to `CCOC(=O)c1sc(N)c(C#N)c1COC(=O)C1=COCCO1`, for which the inhibition was 9.07% (inactive). Consider `CCOC(=O)Cn1c(O)c(N=NC(=O)CNC(=O)Cc2ccccc2)c2ccccc21`, for which the inhibition is -11.5% (inactive). Regarding `O=C1[C@@H](c2ccccc2)[C@@H](c2ccccc2)N1c1cccnc1`, the inhibition was 66.6% (active).

As to `Cn1c(-c2ccco2)nc2cc3ccccc3cc21`, the inhibition is 33.2% (inactive). Regarding `CC(=O)c1ccccc1OCc1ccc(C(=O)c2ccccc2)cc1`, the inhibition is 9.55% (inactive).

`Cc1cc([N+](=O)[O-])nn1CCCC(=O)Nc1cccnc1Cl`: the inhibition was 16.8% (inactive). Consider `COc1cc(N=Cc2c(O)[nH]c3ccccc23)cc(OC)c1OC`, for which the inhibition is 44% (active). Take `CC(C)CCN1CCC(C)(NC(=O)c2ccccc2)C1=O` (stereo not given): the inhibition was 10.4% (inactive). Regarding `CCn1c(-c2cc(OC)ccc2OC)csc1=Nc1c(C)n(C)n(-c2ccccc2)c1=O`, the inhibition is 22.1% (inactive).

As for `COc1ccc(C(C#N)(CC(=O)O)c2cnccn2)cc1OC` (stereo not given), the inhibition is -2.88% (inactive). Regarding `COc1ccc(CNC(=O)[C@@H]2CC=C[C@@H]3CCN(C4CC4)C(=O)[C@@H]32)cc1`, the inhibition is 6.25% (inactive). For `Cn1c(=O)c2c(ncn2CC(COCc2ccccc2Cl)OCc2ccccc2Cl)n(C)c1=O` (stereo not given), the inhibition was 19.9% (inactive). In the case of `O=C(COC(=O)CCc1ccc(S(=O)(=O)N2CCOCC2)cc1)Nc1cccc(Cl)c1` it was 5.19% (inactive); in that of `Cc1ccc(-c2csc(NC(=O)C3=COCCO3)n2)cc1C`, 40.5% (active); in that of `Cc1cc(C)c2c(n1)sc1c(=O)n(-c3ccccc3)c(=O)[nH]c12`, 4.48% (inactive). Consider `NS(=O)(=O)c1ccc(CCNC(=O)c2nc(CS(=O)(=O)c3ccc(Cl)cc3)no2)cc1`, for which the inhibition was -1.2% (inactive).

As to `COC(=O)c1cc(NC(=O)CC2C(=O)NCCN2C(=O)c2ccc(F)cc2)cc(C(=O)OC)c1` (stereo not given), the inhibition was -15.9% (inactive). In the case of `O=C(Cc1nc2ccccc2[nH]c1=O)c1ccc(Cl)cc1`, the inhibition is 5.58% (inactive). On to `CC(C)c1cc(C(N)=O)c(NC(=O)c2cccc(COc3ccc(Br)cc3)c2)s1`, for which the inhibition was 40.9% (active). Turning to `CNC(=O)c1[nH]cnc1C(=O)N[C@@H](CC(C)C)C(=O)OCc1ccccc1`, the inhibition is 18.1% (inactive). For `CCc1nc(C)cn1S(=O)(=O)c1cc([N+](=O)[O-])ccc1Cl`, the inhibition is 53.6% (active).

For the molecule `CCOC(=O)c1ccc(N2C(=O)CC(N3CCC(C(=O)OCC)CC3)C2=O)cc1` (stereo not given), the inhibition was 43.8% (active). In the case of `O=C(Cc1ccccn1)c1ccc(O)cc1O`, the inhibition was 4.18% (inactive). In the case of `COC(=O)c1ccc(NC(=O)c2ccccc2NS(=O)(=O)c2ccccc2)cc1` it was 40.3% (active). In the case of `Cc1ccsc1C(=O)NCCc1ccco1`, the inhibition is -19% (inactive).

Turning to `CC1CCN(CC(=O)c2c[nH]c3ccccc23)CC1`, the inhibition was 16% (inactive). For the molecule `COc1ccc(C(=O)C2CCCN(C(=O)c3cc4nc(C)cc(C)n4n3)C2)cc1F` (stereo not given), the inhibition was 26.4% (inactive). Consider `COc1ccccc1Nc1ncnc2c1oc1ccccc12`, for which the inhibition was 3.5% (inactive).
